PubChem BioAssay
Records with an inconclusive call do not appear. Calls of active or inactive are those of the source.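 The calls were made as follows, unless noted: active = response below a set limit, under 55% cells CD8-positive and vesicle-bound, and CD8 cells' 90th-percentile brightness under 279; inactive = the rest.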

Columns and labels:
[1] = rapamycin-like changes in RPL19A-GFP expression – cell-based, S. cerevisiae, multiplex flow cytometry, primary screen (AID 1862; in the data active = percent of DMSO control GFP below about 86%;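 also: lower values mimic rapamycin by blocking the RPL19A rise seen in DMSO cells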); conditions: S. cerevisiae RPL19A-GFP strain, flow cytometry fluorescence, 3 h; at 10 µM; stronger effect = lower value
[2] = TOR pathway GLN3 branch reporter MEP2-GFP changes – S. cerevisiae, multiplex flow cytometry, primary screen (AID 1867;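 active = GFP response, as percent of the DMSO control, above the screen-wide mean plus 3 SD, about 139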;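 also: median GFP channel fluorescence of barcode-gated MEP2-GFP cells measured by flow cytometry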); conditions: S. cerevisiae MEP2-GFP strain, 3 h, at 10 µM, stronger effect = higher value, 100% means same as DMSO wells
[3] = TOR pathway RTG branch CIT2 reporter changes – S. cerevisiae, GFP fusion, multiplex flow cytometry, primary screen (AID 1870;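 active = percent response above a set limit, the screen-wide mean plus 3 SD, cut at about 130% in these data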;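 also: barcoded CIT2-GFP strain pooled with four other GFP strains with rapamycin as positive control; median GFP fluorescence per well over plate mean of DMSO wells so 100% = DMSO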); conditions: S. cerevisiae CIT2-GFP expression, 3 h, at 10 µM, stronger effect = higher value
[4] = TOR pathway LAP4-GFP level changes – S. cerevisiae, multiplex flow cytometry, primary screen (AID 1873;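 active = GFP signal, as percent of the solvent control, above the screen mean plus 3 SD, about 149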); conditions: S. cerevisiae LAP4-GFP expression, 3 h, at 10 µM, stronger effect = higher value
[5] = yeast AGP1-GFP level changes, GLN3 branch – cell-based, multiplex flow cytometry, S. cerevisiae, primary screen (AID 1887;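 active = GFP signal above the screen-wide mean plus 3 SD, that is over about 124.5% of the solvent control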;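 also: AGP1-GFP fusion strain of S. cerevisiae within a five-strain barcoded multiplex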); conditions: 3 h, at 10 µM, stronger effect = higher value
[6] = reduced mouse 2C T cell binding to pMHC/ICAM-1 vesicles – MLPCN validation set, flow cytometry, LFA-1/ICAM-1 modulator project, pilot screen (AID 2523); conditions: 2C mouse CD8+ T cells, at 7 µM, stronger effect = lower value; double positive events: measured here: CD8+/vesicle+ event percentage;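 as to vesicle binding response: mean PE anti-B7-1 fluorescence of CD8+ cells relative to row control; 100% = QL9-loaded vesicles with DMSO vehicle in the same plate row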
[7] = target: Integrin beta-1 (Homo sapiens) + Integrin alpha-4 (Homo sapiens) (UniProt P13612+P05556); experiment: alpha4beta1 integrin LIBS antibody binding reduction – U937 cells, HUTS-21 mAb, flow cytometry, validation set, VLA-4 allosteric modulator project, pilot screen (AID 2674;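 active = inhibition above 50%, about 3 SD of the validation set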;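 also: antibody binding induced by the VLA-4 ligand LDV present at three times its Kd; 0% = LDV ligand with antibody and no compound and 100% = antibody without LDV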); conditions: HUTS-21 LIBS mAb binding, at 6.7 µM, stronger effect = higher value, binding induced by LDV ligand
[8] = calorie-restriction mimetic ROS inhibitors, yeast – validation compound set, pilot screen (AID 2706;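 active = superoxide response below 65% of plate, a cut near 3 SD across the whole screen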;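 also: yeast exposed to compound for one week at 30 degrees C before staining; 100% = mean of all compound wells on the same plate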); conditions: S. cerevisiae aging, superoxide DHE fluorescence; at 10 µM; stronger effect = lower value
[9] = target: Beta-adrenergic receptor kinase 1 (Homo sapiens) (UniProt P25098); experiment: GRK2 binders displacing RNA aptamer, biochemical, validation, human GRK2, bead flow cytometry (AID 488806;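 active = aptamer binding inhibition above 30%, about 3 SD of noise from non-fluorescent compounds; inactive = inhibition at or below 30%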); conditions: bead-bound GRK2, FAM-aptamer displacement, at 10 µM, stronger effect = higher value
[10] = target: Beta-2 adrenergic receptor (Homo sapiens) (UniProt P07550); experiment: agonist-induced loss of surface beta2AR – cell-based, FAP fluorogen, flow cytometry, validation set, pilot screen (AID 504459;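 active = percent response above 42, roughly 3 SD of non-fluorescent test compounds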;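 also: agonist-driven loss of surface beta2AR via internalization measured by FAP dye flow cytometry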); conditions: Am2.2-beta2AR cells, at 10 µM, stronger effect = higher value
[11] = target: AP-2 complex subunit beta (Homo sapiens) (UniProt P63010); experiment: beta-arrestin/AP2 interaction blockers – biochemical, validation set, GST-AP2 beads, flow cytometry, pilot screen (AID 504541;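 active = inhibition above 54%, about 3 SD of non-fluorescent compounds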;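 also: AP2 carries R879A mutation and is captured from E. coli lysate; bead-bound FITC arrestin peptide fluorescence measuring arrestin peptide binding to AP2; 0% = DMSO wells and 100% = excess unlabeled arrestin peptide control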); conditions: FITC arrestin peptide, at 10 µM, stronger effect = higher value, AP2 beta2 appendage fragment, R879A mutant
[12] = cytosolic pH regulators acting via V-ATPase – S. cerevisiae, pHLuorin, HTS validation (AID 504600; in the data active = response above about 15%;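 also: plate controls were DMSO for no effect and reference compound for full effect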); conditions: V-ATPase proton transport, at 10 µM, stronger effect = higher value
[13] = tested on: anti-desmoglein-3 scFv antibody binding to human DSG3; experiment: blockers of pathogenic pemphigus antibody–desmoglein-3 binding – biochemical, validation compound set, bead-based, flow cytometry, pilot screen (AID 588368;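 active = binding below the plate cutoff, the plate median minus 3 SD, with a reading above zero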;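 also: signal is the median channel fluorescence of bead-bound GFP antibody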); conditions: Protein G beads, DSG3-Fc, scFv-GFP binding, at 10 µM, stronger effect = lower value
[14] = Nile Red efflux blockade in pump-expressing yeast – validation compound set, multiplex, phenotypic, pilot screen (AID 588506;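 active = efflux inhibition above 0.42, the validation set average plus 4 SD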;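 also: Nile Red retained in cells so higher fluorescence means more efflux inhibition; 0 = negative control wells and 1 = enniatin B 25 µM full block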); conditions: S. cerevisiae pump-expressing triplex, Nile Red efflux flow cytometry; at 10 µM; stronger effect = higher value; the pumps come from Candida albicans
[15] = target: ATP-binding cassette sub-family B member 6 (Homo sapiens) (UniProt Q9NP58); experiment: blockers of ABCB6-driven porphyrin uptake – K562-ABCB6 cells, flow cytometry, validation set, pilot screen (AID 588550;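 active = inhibition above the screen-wide mean plus 3 SD, about 51%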;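 also: 0% = DMSO wells and 100% = benzethonium chloride 70 µM positive control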); conditions: K562-ABCB6 porphyrin accumulation, 1 h, at 10 µM, stronger effect = higher value
[16] = AML differentiation inducers, ER-HoxA9 marrow cells – cell-based, GFP/MAC1 double positive, flow cytometry, validation set, primary screen (AID 588685;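 active = differentiation response of at least 50%, scaled between solvent and reference control, from cells with both markers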;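 also: compound exposure lasts four days before antibody staining and flow analysis; 0% = DMSO wells and 100% = 5 µM fulvestrant positive control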); conditions: stronger effect = higher value, normalized: vehicle 0, fulvestrant 100

Chain of Integrin beta-1 (Homo sapiens) + Integrin alpha-4 (Homo sapiens) (P05556 whole entry, looked up): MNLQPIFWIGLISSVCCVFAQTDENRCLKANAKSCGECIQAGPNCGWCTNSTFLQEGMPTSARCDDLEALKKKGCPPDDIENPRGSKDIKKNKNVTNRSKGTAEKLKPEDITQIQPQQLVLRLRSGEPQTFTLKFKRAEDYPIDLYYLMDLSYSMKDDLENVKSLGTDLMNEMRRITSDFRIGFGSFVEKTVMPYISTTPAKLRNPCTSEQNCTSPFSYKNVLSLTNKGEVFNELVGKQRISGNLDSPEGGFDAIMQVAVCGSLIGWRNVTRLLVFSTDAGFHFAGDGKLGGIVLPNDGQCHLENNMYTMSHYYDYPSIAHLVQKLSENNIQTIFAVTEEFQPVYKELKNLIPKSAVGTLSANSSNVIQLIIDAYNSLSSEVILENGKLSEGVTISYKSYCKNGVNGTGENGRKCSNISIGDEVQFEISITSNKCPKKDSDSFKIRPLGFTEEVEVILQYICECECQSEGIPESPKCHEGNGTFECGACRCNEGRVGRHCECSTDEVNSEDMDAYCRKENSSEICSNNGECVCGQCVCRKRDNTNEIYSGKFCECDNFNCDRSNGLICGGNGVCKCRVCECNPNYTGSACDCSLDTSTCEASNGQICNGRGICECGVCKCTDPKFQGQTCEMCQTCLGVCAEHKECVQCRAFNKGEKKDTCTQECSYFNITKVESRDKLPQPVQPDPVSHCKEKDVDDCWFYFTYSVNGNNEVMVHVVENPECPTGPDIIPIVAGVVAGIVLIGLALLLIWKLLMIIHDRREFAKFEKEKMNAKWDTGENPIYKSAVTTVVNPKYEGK
Chain of Integrin beta-1 (Homo sapiens) + Integrin alpha-4 (Homo sapiens) (P13612 whole entry, looked up): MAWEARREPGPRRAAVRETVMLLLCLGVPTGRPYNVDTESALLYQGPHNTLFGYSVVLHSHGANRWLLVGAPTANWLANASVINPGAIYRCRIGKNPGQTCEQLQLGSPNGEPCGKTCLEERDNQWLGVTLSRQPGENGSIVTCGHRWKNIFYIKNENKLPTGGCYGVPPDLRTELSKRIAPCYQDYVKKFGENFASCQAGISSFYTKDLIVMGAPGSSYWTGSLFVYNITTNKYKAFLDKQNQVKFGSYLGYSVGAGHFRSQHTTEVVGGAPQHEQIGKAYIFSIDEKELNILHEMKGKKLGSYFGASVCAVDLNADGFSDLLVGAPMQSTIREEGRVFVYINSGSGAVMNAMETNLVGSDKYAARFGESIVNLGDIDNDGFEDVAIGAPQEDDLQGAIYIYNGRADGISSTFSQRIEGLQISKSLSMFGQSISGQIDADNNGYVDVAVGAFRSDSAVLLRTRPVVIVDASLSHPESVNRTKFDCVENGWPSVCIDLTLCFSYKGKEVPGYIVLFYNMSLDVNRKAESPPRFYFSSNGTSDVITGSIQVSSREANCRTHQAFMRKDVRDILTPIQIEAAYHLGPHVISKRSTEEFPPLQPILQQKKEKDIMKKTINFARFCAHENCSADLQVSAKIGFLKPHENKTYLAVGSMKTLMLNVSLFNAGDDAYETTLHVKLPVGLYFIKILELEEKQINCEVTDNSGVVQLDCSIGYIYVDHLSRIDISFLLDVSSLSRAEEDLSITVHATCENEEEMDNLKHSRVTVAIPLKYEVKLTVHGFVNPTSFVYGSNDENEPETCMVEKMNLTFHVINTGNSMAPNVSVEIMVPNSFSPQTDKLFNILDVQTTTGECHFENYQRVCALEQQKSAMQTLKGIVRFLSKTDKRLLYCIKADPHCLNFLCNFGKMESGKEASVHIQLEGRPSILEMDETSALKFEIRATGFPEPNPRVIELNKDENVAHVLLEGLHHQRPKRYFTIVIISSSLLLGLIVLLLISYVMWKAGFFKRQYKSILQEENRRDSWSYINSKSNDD
Chain of Beta-2 adrenergic receptor (Homo sapiens) (P07550 whole entry, looked up): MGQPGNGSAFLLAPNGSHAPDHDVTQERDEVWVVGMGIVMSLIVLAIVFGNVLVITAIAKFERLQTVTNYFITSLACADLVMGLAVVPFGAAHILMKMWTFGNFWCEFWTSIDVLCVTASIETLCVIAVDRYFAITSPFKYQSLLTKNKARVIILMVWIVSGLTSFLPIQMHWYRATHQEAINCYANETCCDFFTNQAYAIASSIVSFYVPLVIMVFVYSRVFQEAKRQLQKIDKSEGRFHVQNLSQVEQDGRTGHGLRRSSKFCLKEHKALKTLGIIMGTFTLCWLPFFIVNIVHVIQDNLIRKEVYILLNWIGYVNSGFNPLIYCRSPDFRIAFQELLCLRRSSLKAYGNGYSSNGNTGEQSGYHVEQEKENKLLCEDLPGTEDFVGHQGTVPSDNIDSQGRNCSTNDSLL
Chain of ATP-binding cassette sub-family B member 6 (Homo sapiens) (Q9NP58 whole entry, looked up): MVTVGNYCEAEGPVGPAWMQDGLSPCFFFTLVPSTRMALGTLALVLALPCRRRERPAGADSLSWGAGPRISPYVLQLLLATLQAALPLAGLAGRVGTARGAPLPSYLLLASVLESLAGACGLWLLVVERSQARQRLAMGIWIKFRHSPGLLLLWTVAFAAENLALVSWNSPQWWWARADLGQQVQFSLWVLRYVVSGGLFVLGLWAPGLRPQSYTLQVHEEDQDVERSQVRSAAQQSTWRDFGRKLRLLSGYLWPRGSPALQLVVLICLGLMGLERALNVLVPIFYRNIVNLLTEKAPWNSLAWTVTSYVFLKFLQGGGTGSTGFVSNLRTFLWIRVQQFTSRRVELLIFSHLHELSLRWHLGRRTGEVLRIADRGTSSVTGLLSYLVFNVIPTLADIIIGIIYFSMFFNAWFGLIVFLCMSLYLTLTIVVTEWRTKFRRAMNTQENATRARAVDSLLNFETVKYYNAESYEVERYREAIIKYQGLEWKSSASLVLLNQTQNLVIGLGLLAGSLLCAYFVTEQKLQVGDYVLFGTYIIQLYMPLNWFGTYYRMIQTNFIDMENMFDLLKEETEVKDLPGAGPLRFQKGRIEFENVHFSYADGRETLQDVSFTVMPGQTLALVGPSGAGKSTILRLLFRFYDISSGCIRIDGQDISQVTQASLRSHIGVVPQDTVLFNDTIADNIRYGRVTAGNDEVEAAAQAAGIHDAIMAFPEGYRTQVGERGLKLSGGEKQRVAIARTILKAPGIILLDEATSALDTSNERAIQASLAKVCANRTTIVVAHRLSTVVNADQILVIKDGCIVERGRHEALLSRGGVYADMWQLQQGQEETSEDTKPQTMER
Chain of Beta-adrenergic receptor kinase 1 (Homo sapiens) (P25098 whole entry, looked up): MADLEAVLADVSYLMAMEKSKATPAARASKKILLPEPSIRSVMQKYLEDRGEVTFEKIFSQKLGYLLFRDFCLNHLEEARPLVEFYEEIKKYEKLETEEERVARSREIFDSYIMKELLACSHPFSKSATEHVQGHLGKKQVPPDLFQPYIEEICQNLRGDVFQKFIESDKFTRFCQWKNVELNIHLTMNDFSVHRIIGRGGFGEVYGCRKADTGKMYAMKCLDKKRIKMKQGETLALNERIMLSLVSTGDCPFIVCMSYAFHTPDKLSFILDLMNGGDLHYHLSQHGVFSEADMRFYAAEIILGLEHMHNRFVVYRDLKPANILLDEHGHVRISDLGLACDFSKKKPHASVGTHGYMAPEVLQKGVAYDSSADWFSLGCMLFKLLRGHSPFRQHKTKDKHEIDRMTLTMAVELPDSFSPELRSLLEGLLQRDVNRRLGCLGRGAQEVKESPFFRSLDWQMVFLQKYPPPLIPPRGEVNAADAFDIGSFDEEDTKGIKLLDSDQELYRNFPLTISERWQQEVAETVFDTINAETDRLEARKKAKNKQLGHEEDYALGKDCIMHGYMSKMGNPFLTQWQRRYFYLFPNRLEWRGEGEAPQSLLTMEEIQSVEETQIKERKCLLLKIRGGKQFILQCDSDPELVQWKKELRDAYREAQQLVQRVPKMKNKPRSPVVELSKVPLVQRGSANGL
Chain of AP-2 complex subunit beta (Homo sapiens) (P63010 whole entry, looked up, the tested form may be a part, one chain of several): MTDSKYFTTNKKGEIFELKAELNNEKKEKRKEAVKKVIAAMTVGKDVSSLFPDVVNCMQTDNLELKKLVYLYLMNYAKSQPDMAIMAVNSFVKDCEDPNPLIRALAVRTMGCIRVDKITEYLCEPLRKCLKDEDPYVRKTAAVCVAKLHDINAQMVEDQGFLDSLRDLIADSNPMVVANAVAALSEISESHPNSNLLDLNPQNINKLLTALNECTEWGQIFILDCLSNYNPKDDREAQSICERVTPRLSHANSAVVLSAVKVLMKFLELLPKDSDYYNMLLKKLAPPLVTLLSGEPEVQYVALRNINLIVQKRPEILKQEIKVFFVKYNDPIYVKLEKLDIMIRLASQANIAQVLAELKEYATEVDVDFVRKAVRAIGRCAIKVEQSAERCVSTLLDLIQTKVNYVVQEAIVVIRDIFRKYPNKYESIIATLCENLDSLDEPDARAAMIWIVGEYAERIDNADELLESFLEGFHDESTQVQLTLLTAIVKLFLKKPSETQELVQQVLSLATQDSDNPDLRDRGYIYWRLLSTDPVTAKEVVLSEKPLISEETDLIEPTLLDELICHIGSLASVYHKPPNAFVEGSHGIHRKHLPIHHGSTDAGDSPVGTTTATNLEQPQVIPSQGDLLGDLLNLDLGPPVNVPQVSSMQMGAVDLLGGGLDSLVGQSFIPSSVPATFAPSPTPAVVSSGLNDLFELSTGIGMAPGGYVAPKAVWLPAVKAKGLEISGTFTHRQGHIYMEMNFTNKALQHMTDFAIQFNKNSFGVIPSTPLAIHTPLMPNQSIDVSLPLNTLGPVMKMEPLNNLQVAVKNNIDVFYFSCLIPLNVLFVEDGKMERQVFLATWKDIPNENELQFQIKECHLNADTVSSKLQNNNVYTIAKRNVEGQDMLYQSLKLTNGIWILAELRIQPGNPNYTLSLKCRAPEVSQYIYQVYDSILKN

N/C(=N\OC(=O)c1ccc(Br)o1)c1ccccn1
inactive: percent of DMSO control GFP [1] 101% | GFP response vs DMSO [2] 102% | percent response of DMSO control [3] 95.1% | GFP response vs DMSO [4] 124% | GFP response, % of DMSO [5] 96.9% | vesicle binding response [6] 232% | inhibition [7] 17.6% | superoxide response (% of plate) [8] 117% | aptamer binding inhibition [9] 3% | response [10] -28.6% | inhibition [11] 2.47% | response [12] 5.72% | binding (% of control) [13] 98.7% | efflux inhibition (fraction of control) [14] -0.04 | inhibition [15] 6% | differentiation response [16] 5.85%
67.8%: double positive events [6]

Cc1ccc(N2C(=O)c3ccccc3C2=O)cc1C
inactive: percent of DMSO control GFP [1] 105% | GFP response vs DMSO [2] 104% | percent response of DMSO control [3] 107% | GFP response vs DMSO [4] 99.1% | GFP response, % of DMSO [5] 94.8% | vesicle binding response [6] 121% | inhibition [7] 6.95% | superoxide response (% of plate) [8] 99.1% | aptamer binding inhibition [9] 3% | response [10] -0.69% | inhibition [11] -6.64% | response [12] 0.36% | binding (% of control) [13] 101% | efflux inhibition (fraction of control) [14] 0.24 | inhibition [15] 0% | differentiation response [16] -3.11%
63.4%: double positive events [6]

O=C(O)CCCNc1ccc(S(=O)(=O)Nc2ccccc2C(=O)O)cc1C(=O)O
64.9%: double positive events [6]
inactive: percent of DMSO control GFP [1] 105% | GFP response vs DMSO [2] 94.1% | percent response of DMSO control [3] 116% | GFP response vs DMSO [4] 83.5% | GFP response, % of DMSO [5] 97% | vesicle binding response [6] 187% | inhibition [7] 12% | superoxide response (% of plate) [8] 101% | aptamer binding inhibition [9] 5% | response [10] -8.58% | inhibition [11] -4.62% | response [12] -5.39% | binding (% of control) [13] 102% | efflux inhibition (fraction of control) [14] -0.14 | inhibition [15] 17% | differentiation response [16] 4.15%

O=C(COc1ccc2ccc(=O)oc2c1)c1ccccc1
inactive: percent of DMSO control GFP [1] 91.1% | GFP response vs DMSO [2] 130% | percent response of DMSO control [3] 102% | GFP response vs DMSO [4] 85.3% | GFP response, % of DMSO [5] 88.4% | vesicle binding response [6] 132% | inhibition [7] -8.09% | superoxide response (% of plate) [8] 98.8% | aptamer binding inhibition [9] 1% | response [10] -4.3% | inhibition [11] 14.3% | response [12] -1.1% | binding (% of control) [13] 97.6% | efflux inhibition (fraction of control) [14] 0.19 | inhibition [15] -10% | differentiation response [16] -0.82%
59.9%: double positive events [6]

O=C(O)c1cc2cc(F)ccc2[nH]1
64.7%: double positive events [6]
inactive: percent of DMSO control GFP [1] 101% | GFP response vs DMSO [2] 101% | percent response of DMSO control [3] 105% | GFP response vs DMSO [4] 98.6% | GFP response, % of DMSO [5] 102% | vesicle binding response [6] 894% | inhibition [7] -15% | superoxide response (% of plate) [8] 113% | aptamer binding inhibition [9] 3% | response [10] 0.15% | inhibition [11] 8.62% | response [12] 1.32% | binding (% of control) [13] 97.2% | efflux inhibition (fraction of control) [14] -0.14 | inhibition [15] 14% | differentiation response [16] -1.71%

CCC1(c2ccccc2)NC(=S)N(c2ccc(C)c(C)c2)N1 (stereo unspecified)
inactive: percent of DMSO control GFP [1] 100% | GFP response vs DMSO [2] 106% | percent response of DMSO control [3] 105% | GFP response vs DMSO [4] 108% | GFP response, % of DMSO [5] 108% | vesicle binding response [6] 184% | inhibition [7] 5.69% | superoxide response (% of plate) [8] 107% | aptamer binding inhibition [9] 2% | response [10] -12.6% | inhibition [11] 1.79% | response [12] 2.75% | binding (% of control) [13] 105% | efflux inhibition (fraction of control) [14] 0.04 | inhibition [15] 3% | differentiation response [16] -12.9%
59.8%: double positive events [6]

CC(=O)Nc1nnc(S(N)(=O)=O)s1
inactive: percent of DMSO control GFP [1] 102% | GFP response vs DMSO [2] 95.1% | percent response of DMSO control [3] 116% | GFP response vs DMSO [4] 88.1% | GFP response, % of DMSO [5] 102% | vesicle binding response [6] 1080% | inhibition [7] 17.2% | superoxide response (% of plate) [8] 111% | aptamer binding inhibition [9] 5% | response [10] -4.02% | inhibition [11] -5.06% | response [12] 0.12% | binding (% of control) [13] 102% | efflux inhibition (fraction of control) [14] 0.05 | inhibition [15] 16% | differentiation response [16] 6.11%
62.4%: double positive events [6]

COc1ccc(N2C(=O)[C@@H]3[C@H](C2=O)[C@H]2c4ccccc4C=CN2[C@@H]3C(C)=O)cc1
64.6%: double positive events [6]
inactive: percent of DMSO control GFP [1] 101% | GFP response vs DMSO [2] 104% | percent response of DMSO control [3] 96.5% | GFP response vs DMSO [4] 112% | GFP response, % of DMSO [5] 96.8% | vesicle binding response [6] 176% | inhibition [7] -27.9% | superoxide response (% of plate) [8] 98.7% | aptamer binding inhibition [9] 2% | response [10] -19.3% | inhibition [11] -12.3% | response [12] -3.65% | binding (% of control) [13] 107% | efflux inhibition (fraction of control) [14] -0.26 | inhibition [15] -6% | differentiation response [16] -3.11%
